Results reported in PubChem BioAssay (NCATS).
Where “and” joins values, the source holds several entries; their conditions need not be identical. Equal values may be shown once. Results filed as inconclusive are left out. Calls of active or inactive are those of the source. Unless noted, calls follow the shape of the dose curve; as a rule, active = well fitted curve in the direction sought with a large enough effect; inconclusive = small, poorly fitted or top-dose-only effect, or another doubt; inactive = no such curve, though single readings can be large; an effect the other way counts as inactive or inconclusive.

Key:
[1] = Cell Viability - BJ (AID 421; calls by dose curve;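 also: potency is read from the fitted curve at half-maximal effect; cells exposed to compound for 40 hours at 37 °C before readout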); conditions: BJ fibroblast viability, qHTS
How it was run: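 Luminescent ATP signal (CellTiter-Glo, 20 min at room temperature) served as the read-out of viable BJ cells after 40 hours of compound treatment. Responses were scaled between DMSO and 100 uM tamoxifen, and AC50 values were obtained by Hill modeling.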

[2] = Cell Viability - HepG2 (AID 433; calls by dose curve;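 also: potency is read from the fitted curve at half-maximal effect; potency for ATP loss meaning cytotoxicity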); conditions: qHTS
How it was run: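 In this qHTS format, a 40 h, 37 °C compound incubation of HepG2 cells in complete medium precedes a 20 min CellTiter-Glo step at room temperature. Tamoxifen and doxorubicin serve as positive controls; Hill-equation fits yield AC50.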

[3] = Cell Viability - MRC5 (AID 434; calls by dose curve;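 also: potency is read from the fitted curve at half-maximal effect; potency reflects cytotoxicity seen as loss of intracellular ATP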); conditions: MRC5 lung fibroblast viability, qHTS
How it was run: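 ATP luminescence read-out (CellTiter-Glo, 20 min RT) after 40 hr, 37 °C compound exposure of 1500 MRC5 cells/well. Data normalized to DMSO (basal) and 100 uM tamoxifen (100% inhibition); AC50 from standard Hill equation.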

[4] = Cell Viability - SK-N-SH (AID 435; calls by dose curve; also: potency is read from the fitted curve at half-maximal effect); conditions: SK-N-SH neuroblastoma cell viability qHTS
How it was run: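 Human neuroblastoma line, 40 h exposure at 37 °C, ATP quantified via luciferase luminescence; DMSO and 100 uM tamoxifen define 0 and 100% inhibition for AC50 fitting.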

[5] = Cell Viability - NIH 3T3 (AID 541); conditions: NIH 3T3 cell viability, qHTS; activity change, negative = cytotoxicity: at 92.2 µM (top of the series);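 also: plate controls were DMSO alone for no effect and tamoxifen positive control for full effect; nearly all actives have a fitted effect of over 25% in size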
How it was run: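 qHTS format; 40 hr compound exposure, 37 °C; CellTiter-Glo luminescence (cellular ATP) read-out after 20 min at RT. Decrease in ATP = cytotoxicity; AC50 from standard Hill fit.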

[6] = Cell Viability - HUV-EC-C (AID 542); conditions: HUV-EC-C endothelial cell viability, qHTS; series mostly up to 92.2 µM; also: % is scaled to controls: 0 for no effect and ±100 for the full control effect; nearly all actives have a fitted effect of over 35% in size
How it was run: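 Luminescent ATP read-out (CellTiter-Glo, 20 min room temperature) after 40 hr compound treatment of HUV-EC-C cells at 37 °C. Concentration-response data fitted with the standard Hill equation to give AC50; tamoxifen and doxorubicin served as positive controls.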

[7] = Cell Viability - H-4-II-E (AID 543); conditions: H-4-II-E rat hepatoma viability; series mostly up to 92.2 µM; also: % is scaled to controls: 0 for no effect and ±100 for the full control effect; nearly all actives have a fitted effect of over 35% in size
How it was run: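 qHTS, rat hepatoma H-4-II-E, 1500 cells/well; 40 hr compound exposure, 37 °C; CellTiter-Glo ATP luminescence after 20 min RT; AC50 by standard Hill fit.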

[8] = Cell Viability - SH-SY5Y (AID 544); conditions: SH-SY5Y neuroblastoma cell viability; viability change, negative = cytotoxic: at 92.2 µM (top of the series); also: nearly all actives have a fitted effect of over 55% in size
How it was run: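 SH-SY5Y, 1500 cells/well, 5 hr pre-incubation 37 °C; cpd 40 hr 37 °C; CellTiter-Glo 20 min RT; luminescence (ATP) read. qHTS concentration-response, Hill fit → AC50. Tamoxifen, doxorubicin as positive controls.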

[9] = Cell Viability - Renal Proximal Tubule (AID 545); conditions: renal proximal tubule cells viability; at 91.7 µM (top of the series), primary cells of rat origin unless noted; also: nearly all actives have a fitted effect of over 40% in size
How it was run: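 In this qHTS format, normal rat kidney-derived proximal tubule cells in complete culture medium receive compound titrations, then sit 40 hours at 37 °C before luciferase-based ATP quantitation; potency is reported as AC50 from concentration-response curves.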

[10] = Cell Viability - Mesenchymal (AID 546); conditions: mesenchymal cells viability, qHTS; series mostly up to 91.7 µM;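 also: cells exposed to compound for 40 hours before reading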
How it was run: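 Human renal mesenchymal cells (glomerulus-derived), 1000 cells/well, 5 hr 37 °C pre-incubation; compound 40 hr, 37 °C; CellTiter-Glo, 20 min RT; luminescence; AC50 via Hill equation.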

[11] = Cellular Toxicity (caspase-3) Jurkat (AID 655); conditions: Jurkat caspase-3 activation, luminescence, DMSO = 0%, tamoxifen = 100%; at 92.2 µM (top of the series);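 also: cells exposed to compound for 16 h at 37 °C before reading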
How it was run: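 qHTS in human Jurkat T-cell leukemia line: 16 hr compound treatment at 37 °C, caspase-3/7 activity measured by Caspase-Glo luminescence. AC50 derived from Hill equation.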

[12] = Cellular Toxicity (caspase-3) HUV-EC-C (AID 656); conditions: HUV-EC-C cells, caspase-3 activation (apoptosis), vehicle = 0, 100 µM tamoxifen = 100%; series mostly up to 92.2 µM
How it was run: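 Concentration-dependent caspase 3/7 induction was assessed in HUV-EC-C cells exposed for 16 hours. Data scaled between DMSO and tamoxifen (100 uM) controls.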

[13] = qHTS Assay for Identification of Small Molecule Inducers of Hypoxia Response (AID 2120; active = well fitted curve in the direction sought with a large enough effect in the signal ratio, with a control signal flat, not every such curve was filed as active; the % refers to the signal ratio; also: 0% is about no effect); conditions: hypoxia response reporter cells, beta-lactamase ratio readout; series mostly up to 104 µM
How it was run: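 Read-out: CCF4 FRET emission ratio 460nm/530nm (excitation 405nm), converted to %Activity, with AC50 fitted across a compound titration. ME-180 cells carried an HRE-driven beta-lactamase reporter; compound exposure 17 h, 37 degrees C.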

[14] = qHTS assay for small molecule agonists of retinoid X receptor alpha signaling (AID 588544); conditions: HEK293T RXRa-UAS-bla, beta-lactamase reporter, 18 h; 530 nm emission
[15] = qHTS assay for small molecule antagonists of retinoid X receptor alpha signaling (AID 588546; active = well fitted inhibition curve with a large enough effect in the signal ratio, with a control signal flat, not every such curve was filed as active; the % refers to the signal ratio;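 also: cells stimulated with 9-cis-retinoic acid as agonist; % is scaled to controls: 0 for no effect and ±100 for the full control effect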); conditions: HEK293T RXRa-UAS-bla, beta-lactamase ratio, antagonist mode; measured here: W530 green channel, cytotoxicity proxy
How it was run: (§1)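 Beta-lactamase reporter inhibition, read as CCF4 fluorescence ratio (ex 405, em 460/530 nm) after 2 h at RT. HEK293T UAS-bla cells, 2500/well, were stimulated with 9-cis-RA at 500 or 100 nM final alongside test compound for 18 h at 37 C.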

[16] = target: Retinoic acid receptor RXR-alpha (Homo sapiens) (UniProt P19793); assay: as above; conditions: HEK293T RXRa-UAS-bla, beta-lactamase ratio, antagonist mode
Sequence of Retinoic acid receptor RXR-alpha (Homo sapiens) (P19793 whole entry, looked up): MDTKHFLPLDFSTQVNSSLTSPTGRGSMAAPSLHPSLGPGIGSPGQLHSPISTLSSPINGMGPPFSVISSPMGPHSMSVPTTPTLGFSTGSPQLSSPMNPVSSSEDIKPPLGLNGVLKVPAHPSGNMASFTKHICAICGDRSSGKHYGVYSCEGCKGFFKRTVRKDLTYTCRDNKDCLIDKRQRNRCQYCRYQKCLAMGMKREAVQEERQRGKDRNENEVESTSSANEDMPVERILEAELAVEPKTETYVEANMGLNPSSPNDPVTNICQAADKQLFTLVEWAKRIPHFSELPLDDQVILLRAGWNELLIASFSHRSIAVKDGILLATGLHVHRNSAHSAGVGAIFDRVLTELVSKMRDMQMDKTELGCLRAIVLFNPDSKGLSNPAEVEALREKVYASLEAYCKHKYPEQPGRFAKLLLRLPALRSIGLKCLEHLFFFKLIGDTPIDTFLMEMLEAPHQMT
How it was run: as §1

[17] = target: Peroxisome proliferator-activated receptor alpha (Homo sapiens) (UniProt Q07869); assay: qHTS assay for small molecule agonists of the peroxisome proliferator-activated receptor alpha (PPARalpha) signaling pathway (AID 651778); conditions: PathHunter PPARalpha complementation, chemiluminescence, 6 h; stronger effect = higher value; also: % of control where 0% means no effect
Sequence of Peroxisome proliferator-activated receptor alpha (Homo sapiens) (Q07869 whole entry, looked up, the tested form may be a part): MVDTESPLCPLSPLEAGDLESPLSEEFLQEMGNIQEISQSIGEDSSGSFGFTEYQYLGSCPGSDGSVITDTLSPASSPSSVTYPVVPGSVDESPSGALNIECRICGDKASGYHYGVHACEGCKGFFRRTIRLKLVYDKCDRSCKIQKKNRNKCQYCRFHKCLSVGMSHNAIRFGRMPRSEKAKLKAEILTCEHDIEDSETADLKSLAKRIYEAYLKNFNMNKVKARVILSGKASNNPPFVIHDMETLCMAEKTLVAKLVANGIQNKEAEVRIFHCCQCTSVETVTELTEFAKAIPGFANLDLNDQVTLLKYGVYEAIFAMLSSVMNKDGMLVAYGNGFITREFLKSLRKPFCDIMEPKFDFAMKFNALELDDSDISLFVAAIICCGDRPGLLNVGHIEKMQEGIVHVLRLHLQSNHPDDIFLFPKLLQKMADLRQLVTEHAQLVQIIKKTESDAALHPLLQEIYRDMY
How it was run: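 Enzyme-fragment complementation assay in which ligand-bound PPARalpha translocates and forms an active enzyme that generates chemiluminescence. Cells were plated overnight, exposed to compound for 6 hr at 37 C, and then given detection reagent for 60 min at room temperature.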

[18] = qHTS assay for small molecule agonists of the antioxidant response element (ARE) signaling pathway measured by Nrf2-dependant transcriptional activity - cell viability counter screen (AID 720653; active = well fitted curve in the direction sought with a large enough effect in the repeat runs; an effect the other way counts as inactive or inconclusive; also: % is scaled to controls: 0 for no effect and ±100 for the full control effect); conditions: ARE-bla HepG2 viability, CellTiter-Glo ATP luminescence, 16 h; stronger effect = lower value
How it was run: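 ARE-bla HepG2 cells treated with compounds for 16 h at 37C; this counter screen measures viability as intracellular ATP by CellTiter-Glo luminescence after 30 min at room temperature.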

[19] = qHTS assay for cell viability of HEK293 cells (AID 743288); conditions: ATP luminescence (CellTiter-Glo), 18 h; max response: stronger effect = lower value; also: % is scaled to controls: 0 for no effect and ±100 for the full control effect; nearly all actives have a fitted effect of over 50% in size
How it was run: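 HEK293, 18 h, 37 C, ATP luminescence. Cells at 2,000/well were allowed at least 5 h to settle before dosing; CellTiter-Glo developed 30 min at RT.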

[20] = qHTS assay for cell viability of the p53RE-bla HCT-116 cell line (AID 743292); conditions: p53RE-bla HCT-116 viability, ATP luminescence, 16 h; series mostly up to 95 µM; also: % is scaled to controls: 0 for no effect and ±100 for the full control effect; nearly all actives have a fitted effect of over 55% in size
How it was run: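 ATP-based luminescent viability (CellTiter-Glo, 30 min RT) after 16 h compound treatment at 37 C of p53RE-bla HCT-116 cells, seeded at 4,000 cells/well and rested 5 h before dosing.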

CCCCOCCOP(=O)(OCCOCCCC)OCCOCCCC
Potency [1]: > 92 µM (inactive)
Potency [2]: > 92 µM (inactive)
Potency [3]: > 92 µM (inactive)
Potency [4]: > 92 µM (inactive)
activity change, negative = cytotoxicity [5]: -4.02% (inactive)
Potency [6]: inactive
Potency [7]: inactive
Potency [8]: inactive
activity change, negative = cytotoxicity [9]: 5.24% [at 91.7 µM] (inactive)
outcome [10]: inactive
caspase-3 activation [11]: 1.12% (inactive)
outcome [12]: inactive
outcome [13]: inactive
max response [14]: -10.8% and -2.33%
max response [15]: 2.76% and -5.2%
max response [16]: -9.74% (inactive) and -1.56% (inactive)
max response [17]: 5.47% (inactive) and -1.69% (inactive)
max response [18]: -2.06% (inactive) and 1.41% (inactive)
max response [19]: -5.77% (inactive) and -12.8% (inactive)
Potency [20]: inactive

Clc1nc(Cl)nc(Cl)n1
Potency [1]: > 92 µM (inactive)
Potency [2]: > 92 µM (inactive)
Potency [3]: > 92 µM (inactive)
Potency [4]: > 92 µM (inactive)
activity change, negative = cytotoxicity [5]: -8.17% (inactive)
Potency [6]: inactive
Potency [7]: inactive
viability change, negative = cytotoxic [8]: -96.5% (active)
activity change, negative = cytotoxicity [9]: -4.88% (inactive)
outcome [10]: inactive
caspase-3 activation [11]: 0.301% (inactive)
outcome [12]: inactive
outcome [13]: inactive
max response [14]: 5.45% and -4.64%
max response [15]: -2.29% and -4.83%
max response [16]: 12.3% (inactive) and -0.616% (inactive)
max response [17]: -5.93% (inactive) and -1.12% (inactive)
max response [18]: -4.92% (inactive) and -7.17% (inactive)
max response [19]: -10.6% (inactive) and 4.47% (inactive)
Potency [20]: inactive

CC(=O)[O-].CC(=O)[O-].O.O.O.[Pb+2]
Potency [1]: > 92 µM (inactive)
Potency [2]: > 92 µM (inactive)
Potency [3]: > 92 µM (inactive)
Potency [4]: > 92 µM (inactive)
activity change, negative = cytotoxicity [5]: 11.5% (inactive) and -1.35% (inactive)
Potency [6]: inactive
Potency [7]: inactive
Potency [8]: inactive
activity change, negative = cytotoxicity [9]: -5.61% (inactive) and -0.959% (inactive)
outcome [10]: inactive
caspase-3 activation [11]: 1.15% (inactive) and 0.852% (inactive)
outcome [12]: inactive
outcome [13]: inactive
max response [14]: -8.91% and -19.7%
max response [15]: -8.42% and -6.15%
max response [16]: 27.2% (inactive) and 0.247% (inactive)
max response [17]: -4.64% (inactive) and -4.52% (inactive)
max response [18]: -9.67% (inactive) and 5.41% (inactive)
max response [19]: -11.3% (inactive) and -5.22% (inactive)
Potency [20]: inactive

CC(C)(C)C(=O)C(Oc1ccc(Cl)cc1)n1cncn1 (configuration not stated)
max response [14]: 16% and -16.7%
max response [15]: 2.99% and 5.39%
max response [16]: 0.375% (inactive) and -49.7% (inactive)
max response [17]: 1.14% (inactive) and -0.0791% (inactive)
max response [18]: 5.28% (inactive) and -3.18% (inactive)
max response [19]: -10.8% (inactive) and -21.2% (inactive)
Potency [20]: inactive

CCCC(=O)Cl
Potency [1]: > 92 µM (inactive)
Potency [2]: > 92 µM (inactive)
Potency [3]: > 92 µM (inactive)
Potency [4]: > 92 µM (inactive)
activity change, negative = cytotoxicity [5]: -0.413% (inactive)
Potency [6]: inactive
Potency [7]: inactive
Potency [8]: inactive
activity change, negative = cytotoxicity [9]: 0.416% (inactive)
outcome [10]: inactive
caspase-3 activation [11]: -0.695% (inactive)
outcome [12]: inactive
outcome [13]: inactive
max response [14]: -4.61%
max response [15]: -5.53%
max response [16]: 15.7% (inactive)
max response [17]: -5.49% (inactive)
max response [18]: 18.2% (inactive)
max response [19]: 0.489% (inactive)
Potency [20]: inactive

Nc1ccc(Br)cc1
Potency [1]: > 92 µM (inactive)
Potency [2]: > 92 µM (inactive)
Potency [3]: > 92 µM (inactive)
Potency [4]: > 92 µM (inactive)
activity change, negative = cytotoxicity [5]: -14.1% (inactive)
Potency [6]: inactive
Potency [7]: inactive
Potency [8]: inactive
activity change, negative = cytotoxicity [9]: -3.48% (inactive)
outcome [10]: inactive
caspase-3 activation [11]: 5.03% (inactive)
outcome [12]: inactive
outcome [13]: inactive
max response [14]: 1.14%
max response [15]: 3.4%
max response [16]: 15.2% (inactive)
max response [17]: -1.52% (inactive)
max response [18]: -4.77% (inactive)
max response [19]: -7.62% (inactive)
Potency [20]: inactive

CCCSC(=O)Cl
Potency [1]: > 92 µM (inactive)
Potency [2]: > 92 µM (inactive)
Potency [3]: > 92 µM (inactive)
Potency [4]: > 92 µM (inactive)
activity change, negative = cytotoxicity [5]: -26.8% (inactive)
Potency [6]: inactive
Potency [7]: inactive
Potency [8]: inactive
activity change, negative = cytotoxicity [9]: -6.97% (inactive)
outcome [10]: inactive
caspase-3 activation [11]: 0.745% (inactive)
outcome [12]: inactive
outcome [13]: inactive
max response [14]: -2.47%
max response [15]: -2.55%
max response [16]: 25.6% (inactive)
max response [17]: -0.0229% (inactive)
max response [18]: -4.21% (inactive)
max response [19]: -1.07% (inactive)
Potency [20]: inactive

C=C(C)C#N
Potency [1]: > 92 µM (inactive)
Potency [2]: > 92 µM (inactive)
Potency [3]: > 92 µM (inactive)
Potency [4]: > 92 µM (inactive)
activity change, negative = cytotoxicity [5]: -26.6% (inactive)
Potency [6]: inactive
Potency [7]: inactive
Potency [8]: inactive
activity change, negative = cytotoxicity [9]: 0.281% (inactive)
outcome [10]: inactive
caspase-3 activation [11]: 1.57% (inactive)
outcome [12]: inactive
outcome [13]: inactive
max response [14]: 5.57% and -6.47%
max response [15]: 2.43% and -11.4%
max response [16]: -5.47% (inactive) and -20.9% (inactive)
max response [17]: -3.42% (inactive) and 0.836% (inactive)
max response [18]: -12.2% (inactive) and -0.888% (inactive)
max response [19]: -2.82% (inactive) and -11% (inactive)
Potency [20]: inactive
